# Laboratory results as given in the supplement of paper PMC9794691.
# Assays:
# Assay in all cases: area under confluence curve of osimertinib + compound combination regimen (DTP regrowth); compare to osimertinib-only DTP control AUC of the same experiment (AUC (confluence x time, arbitrary))
# H1975 = test system: H1975
# Outline: (§1)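 Two schedules were compared in EGFR-mutant NSCLC lines. In one, the EGFR inhibitor and a fixed-dose test compound were given together up to the persister stage (10–21 days), followed by drug-free medium. In the other, the inhibitor alone came first and the test compound second. Prism calculated the area under the IncuCyte confluence–time curve, taking the median of triplicates where these were available.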
# HCC2279 = test system: HCC2279
# Outline: as §1
# HCC2935 = test system: HCC2935
# Outline: as §1
# HCC4006 = test system: HCC4006
# Outline: as §1
# HCC827 = test system: HCC827
# Outline: as §1
# II-18 = test system: II-18
# Outline: as §1
# PC9 = test system: PC9
# Outline: as §1
compound,measurement,setting,value
CN(C)CCCOc1ccc(-c2ccc3ncc4c(c3c2)n(C2CCOCC2)c(=O)n4C)cn1 + C=CC(=O)Nc1cc(Nc2nccc(-c3cn(C)c4ccccc34)n2)c(OC)cc1N(C)CCN(C)C [osimertinib],area under confluence curve,"H1975; test compound dose 300 nM, dosing schedule: sequential, osimertinib-only DTP control AUC in same experiment: 19301, DMSO control AUC in same experiment: 26223",3330
same,area under confluence curve,"H1975; test compound dose 300 nM, dosing schedule: upfront, osimertinib-only DTP control AUC in same experiment: 23997, DMSO control AUC in same experiment: 26223",18100
same,area under confluence curve,"HCC2279; test compound dose 300 nM, dosing schedule: sequential, osimertinib-only DTP control AUC in same experiment: 26096, DMSO control AUC in same experiment: 14404",24700
same,area under confluence curve,"HCC2279; test compound dose 300 nM, dosing schedule: upfront, osimertinib-only DTP control AUC in same experiment: 33120, DMSO control AUC in same experiment: 14404",33900
same,area under confluence curve,"HCC2935; test compound dose 300 nM, dosing schedule: sequential, osimertinib-only DTP control AUC in same experiment: 22314, DMSO control AUC in same experiment: 19215",22300
same,area under confluence curve,"HCC2935; test compound dose 300 nM, dosing schedule: upfront, osimertinib-only DTP control AUC in same experiment: 29846, DMSO control AUC in same experiment: 19215",30600
same,area under confluence curve,"HCC4006; test compound dose 300 nM, dosing schedule: sequential, osimertinib-only DTP control AUC in same experiment: 12791, DMSO control AUC in same experiment: 18415",12000
same,area under confluence curve,"HCC4006; test compound dose 300 nM, dosing schedule: upfront, osimertinib-only DTP control AUC in same experiment: 17269, DMSO control AUC in same experiment: 18415",16000
same,area under confluence curve,"HCC827; test compound dose 300 nM, dosing schedule: sequential, osimertinib-only DTP control AUC in same experiment: 15330, DMSO control AUC in same experiment: 21320",12300
same,area under confluence curve,"HCC827; test compound dose 300 nM, dosing schedule: upfront, osimertinib-only DTP control AUC in same experiment: 20798, DMSO control AUC in same experiment: 21320",17400
same,area under confluence curve,"II-18; test compound dose 300 nM, dosing schedule: sequential, osimertinib-only DTP control AUC in same experiment: 8624, DMSO control AUC in same experiment: 11834",9720
same,area under confluence curve,"II-18; test compound dose 300 nM, dosing schedule: upfront, osimertinib-only DTP control AUC in same experiment: 10856, DMSO control AUC in same experiment: 11834",10600
Cn1cnc2c(F)c(Nc3ccc(Br)cc3Cl)c(C(=O)NOCCO)cc21 [Selumetinib] + C=CC(=O)Nc1cc(Nc2nccc(-c3cn(C)c4ccccc34)n2)c(OC)cc1N(C)CCN(C)C [osimertinib],area under confluence curve,"H1975; test compound dose 300 nM, dosing schedule: sequential, osimertinib-only DTP control AUC in same experiment: 12533, DMSO control AUC in same experiment: 14522",2580
same,area under confluence curve,"H1975; test compound dose 300 nM, dosing schedule: upfront, osimertinib-only DTP control AUC in same experiment: 18969, DMSO control AUC in same experiment: 14522",10100
same,area under confluence curve,"HCC2279; test compound dose 300 nM, dosing schedule: sequential, osimertinib-only DTP control AUC in same experiment: 15997, DMSO control AUC in same experiment: 40085",8900
same,area under confluence curve,"HCC2279; test compound dose 300 nM, dosing schedule: upfront, osimertinib-only DTP control AUC in same experiment: 28057, DMSO control AUC in same experiment: 40085",9080
same,area under confluence curve,"HCC2935; test compound dose 300 nM, dosing schedule: sequential, osimertinib-only DTP control AUC in same experiment: 7139, DMSO control AUC in same experiment: 15413",12800
same,area under confluence curve,"HCC2935; test compound dose 300 nM, dosing schedule: upfront, osimertinib-only DTP control AUC in same experiment: 19044, DMSO control AUC in same experiment: 15413",9550
same,area under confluence curve,"HCC4006; test compound dose 300 nM, dosing schedule: sequential, osimertinib-only DTP control AUC in same experiment: 14882, DMSO control AUC in same experiment: 10921",9590
same,area under confluence curve,"HCC4006; test compound dose 300 nM, dosing schedule: upfront, osimertinib-only DTP control AUC in same experiment: 18913, DMSO control AUC in same experiment: 10921",11700
same,area under confluence curve,"HCC827; test compound dose 300 nM, dosing schedule: sequential, osimertinib-only DTP control AUC in same experiment: 18675, DMSO control AUC in same experiment: 48895",11400
same,area under confluence curve,"HCC827; test compound dose 300 nM, dosing schedule: upfront, osimertinib-only DTP control AUC in same experiment: 25542, DMSO control AUC in same experiment: 48895",11100
same,area under confluence curve,"II-18; test compound dose 300 nM, dosing schedule: sequential, osimertinib-only DTP control AUC in same experiment: 21014, DMSO control AUC in same experiment: 18482",16200
same,area under confluence curve,"II-18; test compound dose 300 nM, dosing schedule: upfront, osimertinib-only DTP control AUC in same experiment: 27084, DMSO control AUC in same experiment: 18482",14400
CS(=O)(=O)CCNCc1ccc(-c2ccc3ncnc(Nc4ccc(OCc5cccc(F)c5)c(Cl)c4)c3c2)o1 [Lapatinib] + C=CC(=O)Nc1cc(Nc2nccc(-c3cn(C)c4ccccc34)n2)c(OC)cc1N(C)CCN(C)C [osimertinib],area under confluence curve,"PC9; test compound dose 1000 nM, dosing schedule: sequential, osimertinib-only DTP control AUC in same experiment: 16279, DMSO control AUC in same experiment: 29345",21600
same,area under confluence curve,"PC9; test compound dose 1000 nM, dosing schedule: upfront, osimertinib-only DTP control AUC in same experiment: 19769, DMSO control AUC in same experiment: 29345",18300
O=C(CCCCCCC(=O)Nc1ccccc1)NO [Vorinostat] + C=CC(=O)Nc1cc(Nc2nccc(-c3cn(C)c4ccccc34)n2)c(OC)cc1N(C)CCN(C)C [osimertinib],area under confluence curve,"PC9; test compound dose 1000 nM, dosing schedule: sequential, osimertinib-only DTP control AUC in same experiment: 12065, DMSO control AUC in same experiment: 48219",7830
same,area under confluence curve,"PC9; test compound dose 1000 nM, dosing schedule: sequential, osimertinib-only DTP control AUC in same experiment: 14002, DMSO control AUC in same experiment: 31239",6670
same,area under confluence curve,"PC9; test compound dose 1000 nM, dosing schedule: upfront, osimertinib-only DTP control AUC in same experiment: 22175, DMSO control AUC in same experiment: 31239",7410
same,area under confluence curve,"PC9; test compound dose 1000 nM, dosing schedule: upfront, osimertinib-only DTP control AUC in same experiment: 22645, DMSO control AUC in same experiment: 48219",10400
Nc1ccc(/C=C/C(=O)NCc2cc3cc(-c4ccc(C(=O)N5CCC(F)(F)CC5)cc4)cc(-c4ccc(F)cc4)c3o2)cn1 + C=CC(=O)Nc1cc(Nc2nccc(-c3cn(C)c4ccccc34)n2)c(OC)cc1N(C)CCN(C)C [osimertinib],area under confluence curve,"PC9; test compound dose 100 nM, dosing schedule: sequential, osimertinib-only DTP control AUC in same experiment: 14258, DMSO control AUC in same experiment: 21913",6800
same,area under confluence curve,"PC9; test compound dose 100 nM, dosing schedule: upfront, osimertinib-only DTP control AUC in same experiment: 21499, DMSO control AUC in same experiment: 21913",12200
CCn1cc(-c2cccc(C(F)(F)F)c2)c2sc(C(=N)NC3CCS(=O)(=O)CC3)cc2c1=O + C=CC(=O)Nc1cc(Nc2nccc(-c3cn(C)c4ccccc34)n2)c(OC)cc1N(C)CCN(C)C [osimertinib],area under confluence curve,"PC9; test compound dose 1000 nM, dosing schedule: sequential, osimertinib-only DTP control AUC in same experiment: 4730, DMSO control AUC in same experiment: 72888",4010
same,area under confluence curve,"PC9; test compound dose 1000 nM, dosing schedule: upfront, osimertinib-only DTP control AUC in same experiment: 8775, DMSO control AUC in same experiment: 72888",6420
COC[C@H]1Cn2cc(-c3nc(Nc4ccnn4C)ncc3C)nc2C(=O)N1Cc1ccc(F)c(F)c1 + C=CC(=O)Nc1cc(Nc2nccc(-c3cn(C)c4ccccc34)n2)c(OC)cc1N(C)CCN(C)C [osimertinib],area under confluence curve,"PC9; test compound dose 100 nM, dosing schedule: sequential, osimertinib-only DTP control AUC in same experiment: 11414, DMSO control AUC in same experiment: 31219",6430
same,area under confluence curve,"PC9; test compound dose 100 nM, dosing schedule: sequential, osimertinib-only DTP control AUC in same experiment: 14554, DMSO control AUC in same experiment: 49189",2470
same,area under confluence curve,"PC9; test compound dose 100 nM, dosing schedule: upfront, osimertinib-only DTP control AUC in same experiment: 18848, DMSO control AUC in same experiment: 31219",2020
same,area under confluence curve,"PC9; test compound dose 100 nM, dosing schedule: upfront, osimertinib-only DTP control AUC in same experiment: 24473, DMSO control AUC in same experiment: 49189",2580
NC(=O)Nc1cc(-c2cccc(F)c2)sc1C(=O)N[C@H]1CCCNC1 + C=CC(=O)Nc1cc(Nc2nccc(-c3cn(C)c4ccccc34)n2)c(OC)cc1N(C)CCN(C)C [osimertinib],area under confluence curve,"PC9; test compound dose 5 nM, dosing schedule: sequential, osimertinib-only DTP control AUC in same experiment: 7760, DMSO control AUC in same experiment: 29563",4940
same,area under confluence curve,"PC9; test compound dose 5 nM, dosing schedule: upfront, osimertinib-only DTP control AUC in same experiment: 11798, DMSO control AUC in same experiment: 29563",9410
COC(=O)c1ccc([C@H]2c3[nH]c4ccccc4c3C[C@H](C(=O)OC)N2C(=O)CCl)cc1 + C=CC(=O)Nc1cc(Nc2nccc(-c3cn(C)c4ccccc34)n2)c(OC)cc1N(C)CCN(C)C [osimertinib],area under confluence curve,"H1975; test compound dose 100 nM, dosing schedule: sequential, osimertinib-only DTP control AUC in same experiment: 9919, DMSO control AUC in same experiment: 26010",7660
same,area under confluence curve,"H1975; test compound dose 100 nM, dosing schedule: upfront, osimertinib-only DTP control AUC in same experiment: 15327, DMSO control AUC in same experiment: 26010",13400
same,area under confluence curve,"HCC2279; test compound dose 100 nM, dosing schedule: sequential, osimertinib-only DTP control AUC in same experiment: 11520, DMSO control AUC in same experiment: 9426",13900
same,area under confluence curve,"HCC2279; test compound dose 100 nM, dosing schedule: upfront, osimertinib-only DTP control AUC in same experiment: 21942, DMSO control AUC in same experiment: 9426",20100
same,area under confluence curve,"HCC2935; test compound dose 100 nM, dosing schedule: sequential, osimertinib-only DTP control AUC in same experiment: 9121, DMSO control AUC in same experiment: 11459",5900
same,area under confluence curve,"HCC2935; test compound dose 100 nM, dosing schedule: upfront, osimertinib-only DTP control AUC in same experiment: 12748, DMSO control AUC in same experiment: 11459",6780
same,area under confluence curve,"HCC4006; test compound dose 100 nM, dosing schedule: sequential, osimertinib-only DTP control AUC in same experiment: 19238, DMSO control AUC in same experiment: 16638",19000
same,area under confluence curve,"HCC4006; test compound dose 100 nM, dosing schedule: upfront, osimertinib-only DTP control AUC in same experiment: 21234, DMSO control AUC in same experiment: 16638",21000
same,area under confluence curve,"HCC827; test compound dose 100 nM, dosing schedule: sequential, osimertinib-only DTP control AUC in same experiment: 25096, DMSO control AUC in same experiment: 35394",6740
same,area under confluence curve,"HCC827; test compound dose 100 nM, dosing schedule: upfront, osimertinib-only DTP control AUC in same experiment: 27382, DMSO control AUC in same experiment: 35394",27100
same,area under confluence curve,"II-18; test compound dose 100 nM, dosing schedule: sequential, osimertinib-only DTP control AUC in same experiment: 3520, DMSO control AUC in same experiment: 13556",183
same,area under confluence curve,"II-18; test compound dose 100 nM, dosing schedule: upfront, osimertinib-only DTP control AUC in same experiment: 6532, DMSO control AUC in same experiment: 13556",1800
same,area under confluence curve,"PC9; test compound dose 100 nM, dosing schedule: sequential, osimertinib-only DTP control AUC in same experiment: 8716, DMSO control AUC in same experiment: 45737",655
same,area under confluence curve,"PC9; test compound dose 100 nM, dosing schedule: sequential, osimertinib-only DTP control AUC in same experiment: 10175, DMSO control AUC in same experiment: 27958",1250
same,area under confluence curve,"PC9; test compound dose 100 nM, dosing schedule: sequential, osimertinib-only DTP control AUC in same experiment: 14030, DMSO control AUC in same experiment: 30326",1840
same,area under confluence curve,"PC9; test compound dose 100 nM, dosing schedule: upfront, osimertinib-only DTP control AUC in same experiment: 11096, DMSO control AUC in same experiment: 45737",12700
same,area under confluence curve,"PC9; test compound dose 100 nM, dosing schedule: upfront, osimertinib-only DTP control AUC in same experiment: 16134, DMSO control AUC in same experiment: 27958",13900
same,area under confluence curve,"PC9; test compound dose 100 nM, dosing schedule: upfront, osimertinib-only DTP control AUC in same experiment: 20885, DMSO control AUC in same experiment: 30326",13600
